In PubChem BioAssay AID743279 (National Center for Advancing Translational Sciences (NCATS), 2014) one finds activity change data, which are given here for 92 molecules.

The whole screen tested about 360,000 compounds, of which about 17,000 (4.7%) were called active. Roughly 5% stayed inconclusive and do not appear here. No stated cut-off is given here; in the data, active means activity change below about -50%; inconclusive means mostly about -30% to -49%; inactive means weaker than that. Shown is part of a subset that was picked to be rich in actives.
On the % scale 0 is the no-effect control and ±100 the full control effect.

This assay can be described thus: qHTS for Inhibitors of Inflammasome Signaling: IL-1-beta AlphaLISA Primary Screen. Conditions: THP-1 LPS/ATP IL-1B secretion, 16 h; at 57.5 µM, hits give low values. An outline of the steps: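 Secreted IL-1B measured by AlphaLISA bead assay after 16 h compound exposure of THP-1 cells; compounds (final up to 57.5 uM) added 1 h before LPS (250 ng/mL) and ATP (1.25 mM) stimulation; lower signal means less secretion.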
A general note: Quantitative high-throughput screening tests each substance at several concentrations.
As for `COc1ccc(NC(=O)C(C)N2c3cccc4cccc(c34)S2(=O)=O)c(OC)c1` (configuration not stated), the activity change is 27.8% (inactive).
For `CC(=O)c1ccc(S(=O)(=O)N(C)CCCC(=O)N(C)Cc2ccccc2F)cc1`, the activity change was -0.0792% (inactive).
As for `O=C(CCCN1CCc2[nH]c3ccc(F)cc3c2C1)c1ccc(F)cc1`, the activity change is -79.8% (active).
`CCn1c(/C=C/Nc2ccccc2)[n+](CC)c2ccc(C(=O)OCC(F)(F)F)cc21`: the activity change was -98.2% (active).
Next, `COc1ccc(C(C)=O)cc1CN1C(=O)NC2(CCCCC2C)C1=O` (configuration not stated): -5.22% (inactive); `CCOC(=O)CC1COCCN1C(=O)c1cc(COc2ccc(F)c(F)c2)on1` (configuration not stated): 64.4% (inactive).
Then `COc1cc(C(=S)N2CCOCC2)cc(OC)c1OC(=O)c1ccc([N+](=O)[O-])cc1[N+](=O)[O-]`, with -15.3% (inactive); and `CC1=NN(c2cccc(Cl)c2)C(=O)C12CC(C)=C(C)CS2` (configuration not stated), with -78.4% (active).
With `CC(=O)NCCNC(=O)c1cc(-c2cccc3ccccc23)nc2ccccc12`, the activity change is 0.0656% (inactive).
Then `COc1cc(OC)cc(C(=O)NCCCn2ccnc2)c1`, with 20.1% (inactive); and `O=C(Nc1cc2c3c(c1)CC(=O)N3CCC2)c1ccccc1F`, with 4.9% (inactive).
Then `CCN(CC)c1ccc(C(=O)N/N=C(\C)c2cccc(OC)c2)cc1`, with 96.6% (inactive).
Then `COc1ccc(OC)c(/C=C/C(=O)c2ccc3c(c2)OCO3)c1`, with -97.2% (active); and `CC(C)(C)NC(=O)CN(Cc1cccs1)C(=O)CNS(=O)(=O)c1ccccc1`, with -55.8% (active).
For the molecule `COc1ccc(C(=O)N(C)Cc2ccc(OC)c(OC)c2OC)cc1S(=O)(=O)N1CCOCC1`, the activity change was -8.15% (inactive).
Turning to `O=C(c1cc(COc2ccc(F)c(F)c2)on1)N1CCOCC1`, the activity change is -28.7% (inactive).
Take `CCOC(=O)[C@]12CCCC=C1N(CCC1=CCCCC1)C(=O)[C@H](CC(=O)NCCCOC)C2`: the activity change was 60.5% (inactive).
For `C[C@H]1CN([C@@H](C)CO)S(=O)(=O)c2ccc(Br)cc2O[C@H]1CN(C)C(=O)c1cnccn1`, the activity change is 7.37% (inactive).
Then `CC(C)CC(=O)Nc1ccc(Cc2ccncc2)cc1`, with -7.35% (inactive); and `COC(=O)c1ccc(COC(=O)c2cnc(Cl)c(Cl)c2)cc1`, with -13.4% (inactive); and `COc1cccc(NC(=O)C2(C)CCN2C(=O)CCC2CCCC2)c1` (configuration not stated), with 12.2% (inactive).
Next, `CCn1c(=N)n(CC(=O)c2cccc(OC)c2)c2ccccc21`: -63% (active); `CN1C[C@@H](CO)O[C@@H](n2cnc3c(N4CCN(CCO)CC4)ncnc32)C1`: 23.3% (inactive); `COc1ccccc1CCNS(=O)(=O)c1cn(C)nc1C`: -3.36% (inactive).
On to `COCCCNC(=O)CNC(=S)N(Cc1cc(OC)c(OC)c(OC)c1)C1CCCC1`, for which the activity change was 7.84% (inactive).
Next, `COc1cc(OC)c(C(=O)NNC(=O)c2ccc(NS(=O)(=O)c3cccs3)cc2)cc1OC`: -0.853% (inactive); `CCOC(=O)C1(CCOc2ccccc2)CCN(Cc2cc(OC)c(O)cc2Cl)CC1`: -22.4% (inactive); `CCCCc1ccc(S(=O)(=O)NC(=O)C2(C)CCN2C(=O)c2c(C)noc2C)cc1` (configuration not stated): 24.9% (inactive).
As for `CC(=O)CC[C@@H](C)O[C@@H]1OC(C)[C@H](O)CC1O` (some centres not stated), the activity change is 29.3% (inactive).
Regarding `Cc1cccc(NC(=O)c2nc(S(=O)(=O)Cc3ccccc3)ncc2Cl)c1`, the activity change is -103% (active).
Then `O=C(CCCN1C(=O)CCC1=O)Nc1ccc(Cl)c(C(F)(F)F)c1`, with 3.74% (inactive); and `CCc1nc2ccc(C(=O)NCCNC(C)=O)cn2c1N(CC)Cc1cccc(Br)c1`, with 27.3% (inactive).
For the molecule `CCOC(=O)N(Cc1ccccc1)C1CC1`, the activity change is 8.58% (inactive).
As for `COc1ccc(C2(C)ON(c3ccccc3C(F)(F)F)C2=O)cc1` (configuration not stated), the activity change is -62.1% (active).
Next, `C[C@@H]1ON(C)[C@H]2C[C@H]3c4cc(N5CCN(C)CC5)ccc4CCN3C(=O)[C@@H]12`: -12.3% (inactive); `CCOc1ccc(NC(=O)CN(C)C(=O)c2c(C)noc2C)cc1OCC`: 2.67% (inactive).
Turning to `Cc1ccc(N(Cc2cc(=O)[nH]c3ccccc23)C(=O)CCl)cc1`, the activity change was -99.5% (active).
Next, `Cc1ccc(-n2nc(C)c(/C=N/NC(=O)c3cccs3)c2Cl)cc1`: -8.79% (inactive).
Next, `Cc1cccc(NC(=O)c2ccc(COc3ccccc3[N+](=O)[O-])o2)n1`: 6.94% (inactive); `Cc1cc(NC(=O)COc2ccc([N+](=O)[O-])cc2)no1`: -22.5% (inactive); `CC(C)C(C)(C#N)NC(=O)CSc1nc2scc(-c3ccccc3)c2c(=O)[nH]1` (configuration not stated): 18.7% (inactive).
Next, `CCCNC(=O)C1(C)CCCN(Cc2c(C)nn(-c3ccccc3)c2C)C1` (configuration not stated): 0% (inactive); `Cc1cc2c(cc1C)N(Cc1ccccc1)C1=NCCCN12`: -58.1% (active).
Regarding `COc1cc(OC)c(C(=O)NC2CC(C)(C)NC(C)(C)C2)cc1OC`, the activity change is 0% (inactive).
As to `Nc1ncnc2c1ncn2[C@@H]1O[C@H](C(=O)NCC(F)(F)F)[C@@H](O)[C@H]1O`, the activity change was -18.1% (inactive).
`Cc1ccnc(NC(=O)Cn2ccc([N+](=O)[O-])n2)c1`: the activity change is 15.1% (inactive).
On to `CC(C)c1csc(CN2CCC(CO)(Cc3ccccc3)CC2)n1`, for which the activity change is -21.7% (inactive).
Consider `COc1ccc(C(=O)OCC(=O)Nc2cccc(C(C)=O)c2)cc1OC`, for which the activity change is 20.1% (inactive).
`Cc1ccc(NS(=O)(=O)c2ccc(C(C)(C)C)cc2)cn1`: the activity change was 1.59% (inactive).
Take `CC(NC(=O)COc1cccnc1[N+](=O)[O-])c1ccc(Cl)cc1Cl` (configuration not stated): the activity change was -26% (inactive).
Regarding `CC(=O)Nc1ccc2nc(NC(=O)CS(=O)(=O)c3ccc(F)cc3)sc2c1`, the activity change is 2.42% (inactive).
For `CCC(Sc1nncn1C)C(=O)Nc1nnc(-c2ccc(Cl)cc2)s1` (configuration not stated), the activity change is -11% (inactive).
Next, `O=C(NNC(=O)C(O)c1ccccc1)NC1CCCCC1` (configuration not stated): 14.4% (inactive); `CC(=O)Nc1c(-c2ccc(C)cc2)nc2ccc(Cl)cn12`: 13.6% (inactive).
Turning to `CCOC(=O)C1CCCN(C(=O)Cn2ncc3c(=O)oc4ccc(C)cc4c32)C1` (configuration not stated), the activity change is 2.35% (inactive).
Regarding `CC(C)CN1CCC1(C)C(=O)Nc1ccc(OC(F)F)cc1` (configuration not stated), the activity change was 14.2% (inactive).
For the molecule `COc1ccc(NC(=S)NCCN2CCC(C)CC2)cc1`, the activity change was -11.9% (inactive).
Next, `C=C1C(=O)[C@]23C[C@H]1CCC2[C@@]1(C)C(C[C@@H]3O)[C@](C)(C(=O)O)CC[C@@H]1O` (some centres not stated): -91.2% (active).
Take `COC(=O)c1ccccc1N=NNc1ccc([N+](=O)[O-])cc1`: the activity change is -18.2% (inactive).
Regarding `Cc1ccc(C=O)c([B-](F)(F)F)c1`, the activity change is 5.57% (inactive).
Consider `CCCCCc1c(C)nc(N2CCN(Cc3ccc4c(c3)OCO4)CC2)[nH]c1=O`, for which the activity change is -0.641% (inactive).
Take `C/C(=N\Nc1nc2ccccc2[nH]1)c1cccs1`: the activity change is -66.3% (active).
As to `Cc1cccc(C2c3[nH]c4ccccc4c3CCN2C(=O)c2cc(-c3cccn3C)n[nH]2)n1` (configuration not stated), the activity change is -60% (active).
Then `Cc1ccc(S(=O)(=O)N(CC(=O)Nc2cccnc2)c2ccc(Br)cc2)cc1`, with -14.5% (inactive); and `CCOC(=O)N1C(=O)C[C@](Sc2ccc(C)cc2)(C(=O)OC)[C@H]1c1ccccc1`, with -13.1% (inactive); and `CC1=C(C(=O)N2CCOCC2)CC(CC(=O)NCCN2CCOCC2)C(=O)N1CCC1=CCCCC1` (configuration not stated), with 11.4% (inactive).
`CC(Nc1nc(N2CCCC2)nc2ccccc12)c1ccccc1` (configuration not stated): the activity change was -80.2% (active).
Then `CCCOC1CCCN(Cc2cn(C)nc2-c2ccccc2F)C1` (configuration not stated), with -7.48% (inactive); and `CC(C)(C)C1CCC(=O)N2CCC[C@]2(c2ccccc2)C1` (some centres not stated), with 0.891% (inactive).
On to `COC(=O)c1ccc(CSc2nnc(N)s2)o1`, for which the activity change is -16.4% (inactive).
Regarding `O=S(=O)(Cc1cc(Sc2ccccc2)nc(-c2ccccc2)n1)c1ccccc1`, the activity change is 0% (inactive).
`COc1cc2c(cc1OC)CN(CC(=O)Nc1ccc(F)cc1)CC2`: the activity change is 14% (inactive).
With `Cc1ccc(C(=O)N2CCCc3ccccc32)c(Cl)c1`, the activity change is 64.5% (inactive).
Next, `N#Cc1cccc(NC(=O)CN2CCCCCC2)c1`: -4.14% (inactive); `CCOC(=O)CCc1c(C)c(C#N)c2[nH]c3ccccc3n2c1=O`: -90.1% (active).
Turning to `O=S(=O)(Cc1cc(Cl)nc(-c2cccnc2)n1)c1ccccc1`, the activity change is -98.6% (active).
Next, `Cn1c2c(c(=O)n(C)c1=O)C(c1cccc(F)c1)C(C#N)=C(N)O2` (configuration not stated): 5.24% (inactive); `Cn1cc(CN2CCC(C(O)CCc3ccccc3)CC2)c(-c2ccccc2F)n1` (configuration not stated): -20.8% (inactive).
For `CN(Cc1ccccc1)C(=O)COC(=O)/C=C/c1ccc2c(c1)OCO2`, the activity change was -60.4% (active).
For `CC1(C)C2CCC1(C)C(OC(=O)c1ccc(O)cc1)C2` (configuration not stated), the activity change was 9.54% (inactive).
`C[C@@H]1CN([C@H](C)CO)C(=O)c2cc(-c3ccc(F)cc3)cnc2O[C@H]1CN(C)C(=O)c1ccc(F)cc1`: the activity change was -10.1% (inactive).
As for `C[C@H](CO)N1C[C@H](C)[C@@H](CN(C)C(=O)c2cccc(F)c2)Oc2cc(-c3cncnc3)ccc2S1(=O)=O`, the activity change is 3.54% (inactive).
Consider `COc1ccc(-c2cc3nc(NCCOc4ccccc4)ccn3n2)cc1`, for which the activity change is -17.4% (inactive).
Take `CCCCNC(=O)N1CCCC(N(C)CCc2ccc(OC)c(OC)c2)C1` (configuration not stated): the activity change is 1.87% (inactive).
In the case of `COC(C)(C)[C@]12CC(O)(C(C)C)ON1[C@H]1CCCCC1N2O` (some centres not stated), the activity change was 8.62% (inactive).
On to `Cc1ccc(S(=O)(=O)N2CCOCC2)cc1NC(=O)c1ccncc1`, for which the activity change is 6.64% (inactive).
For the molecule `CCCNC(=O)c1cc(C2CCCCN2S(=O)(=O)c2cn(C)cn2)on1` (configuration not stated), the activity change is 1.68% (inactive).
Consider `COc1ccc(NC(=O)C(=O)NCC(c2ccco2)N2CCc3ccccc3C2)cc1` (configuration not stated), for which the activity change was 5.37% (inactive).
Next, `Fc1ccc(NC(=S)N2CCc3[nH]c4ccccc4c3C2)cc1`: 11.5% (inactive); `CCc1ccc(NC(=O)Nc2ccncc2)cc1`: -73.4% (active); `Cc1ccc(C(=O)N/C(=C\c2cn(S(=O)(=O)N(C)C)c3ccccc23)C(=O)N2CCCC2)cc1`: -17.6% (inactive).
With `O=C(Cn1nnc(N2CCCCC2)n1)c1ccc(Cl)c(Cl)c1`, the activity change is -1.15% (inactive).
